Measured values as given in PubChem BioAssay.
A number with no mark means an inactive call. Active and inactive are the calls of the source.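 How the source made its calls, unless noted: active means mean inhibition over 43.08%, the solvent-only control mean plus 3 SD; inactive means the rest.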

Experiments:
[1] = molecular target: Nuclear receptor coactivator 3 (Homo sapiens) (UniProt Q9Y6Q9); test: NCOA3 GAL4-fusion reporter inhibition – cell-based, luminescence, quadruplicate, confirmation (AID 588792); conditions: HEK293 GAL4-SRC3 luciferase reporter, at 3.6 µM, hits give high values;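 further: 0% = DMSO treated cells and 100% = gossypol at 36 µM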
Chain of Nuclear receptor coactivator 3 (Homo sapiens) (Q9Y6Q9 whole entry, looked up, the tested form may be a part): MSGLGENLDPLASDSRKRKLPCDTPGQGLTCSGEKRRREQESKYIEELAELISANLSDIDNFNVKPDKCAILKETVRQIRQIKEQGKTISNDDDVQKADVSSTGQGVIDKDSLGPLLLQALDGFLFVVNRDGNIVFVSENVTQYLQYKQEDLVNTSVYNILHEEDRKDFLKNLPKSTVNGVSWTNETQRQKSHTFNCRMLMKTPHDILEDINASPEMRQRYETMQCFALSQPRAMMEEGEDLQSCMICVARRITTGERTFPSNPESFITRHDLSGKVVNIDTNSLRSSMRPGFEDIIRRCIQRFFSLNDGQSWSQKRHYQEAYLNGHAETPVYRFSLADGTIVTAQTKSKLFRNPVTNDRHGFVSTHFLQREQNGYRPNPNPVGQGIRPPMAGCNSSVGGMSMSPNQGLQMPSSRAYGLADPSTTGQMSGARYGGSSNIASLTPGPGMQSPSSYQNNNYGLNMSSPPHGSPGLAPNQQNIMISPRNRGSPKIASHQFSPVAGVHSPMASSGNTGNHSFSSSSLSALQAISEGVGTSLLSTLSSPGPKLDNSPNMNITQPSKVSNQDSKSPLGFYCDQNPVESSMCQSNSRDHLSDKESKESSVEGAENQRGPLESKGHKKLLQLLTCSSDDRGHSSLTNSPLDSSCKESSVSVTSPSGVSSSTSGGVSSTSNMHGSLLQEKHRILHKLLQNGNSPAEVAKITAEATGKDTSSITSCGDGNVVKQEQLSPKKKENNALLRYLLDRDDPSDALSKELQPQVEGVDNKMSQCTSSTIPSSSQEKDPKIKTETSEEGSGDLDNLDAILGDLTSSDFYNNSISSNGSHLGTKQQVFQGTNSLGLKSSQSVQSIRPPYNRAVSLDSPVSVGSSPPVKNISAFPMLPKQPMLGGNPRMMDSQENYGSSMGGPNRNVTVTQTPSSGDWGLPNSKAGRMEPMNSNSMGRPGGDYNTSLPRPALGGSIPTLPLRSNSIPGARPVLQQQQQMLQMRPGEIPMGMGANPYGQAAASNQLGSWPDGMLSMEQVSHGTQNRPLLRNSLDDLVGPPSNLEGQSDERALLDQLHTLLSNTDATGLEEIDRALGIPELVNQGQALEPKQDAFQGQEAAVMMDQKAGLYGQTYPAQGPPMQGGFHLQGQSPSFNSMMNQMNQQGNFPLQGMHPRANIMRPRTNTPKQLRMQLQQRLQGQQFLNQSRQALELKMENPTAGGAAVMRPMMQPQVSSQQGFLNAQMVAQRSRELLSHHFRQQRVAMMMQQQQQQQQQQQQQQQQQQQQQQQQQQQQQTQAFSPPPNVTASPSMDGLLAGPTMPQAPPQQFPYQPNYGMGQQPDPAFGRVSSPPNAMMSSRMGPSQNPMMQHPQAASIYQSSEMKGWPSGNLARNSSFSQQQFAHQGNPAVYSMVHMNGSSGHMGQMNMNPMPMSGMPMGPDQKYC

[2] = tested on: transactivating tegument protein VP16 (Human herpesvirus 1), Gal4-VP16 luciferase reporter; test: repression of VP16-driven luciferase reporter – cell-based, luminescence, high throughput, counter-screen for SRC3 inhibitor project (AID 588794; in the data active means inhibition above about 30%); conditions: mammalian cells, at 3.6 µM, hits give high values

Compound	inhibition [1] [%]	inhibition [2]
CC(C)NC(=O)N(C)C[C@H]1Oc2ccc(NS(=O)(=O)c3ccc(Cl)cc3)cc2CC(=O)N([C@@H](C)CO)C[C@@H]1C	5.62	-1.86%
CCOc1ccc(OCC)c(NC(=O)CN(C)S(=O)(=O)c2cccc3nsnc23)c1	1.36	0.62%
COc1cc(/C=C(/C(=O)c2cccs2)c2nc3ccccc3[nH]2)cc(OC)c1O	31.4	12.1%
FC(F)(F)c1cccc(NC(=S)N(CCCN2CCCC2)Cc2cccn2Cc2ccc(Cl)cc2)c1	-14.5	0.12%
Cc1cc(C(=O)N2CCN(c3ccccn3)CC2)no1	4.36	-9.5%
Cc1cc2[nH]c3c4ccccc4nc(C)c3c2cc1C	20.5	33.8% (active)
CCOC(=O)N1CCC2(CC1)C(C#N)=C(N)Oc1n[nH]c(CSc3ccc(C)cc3)c12	2.57	-6.53%
CNCC(C)COc1ccccc1OCc1ccccc1 (stereo not drawn)	2.54	10.4%
N#CCc1c[nH]c2ccc([N+](=O)[O-])cc12	24	20%
CCC(=O)NC(c1cccs1)c1cc(Cl)c2cccnc2c1O (stereo not drawn)	20.9	25.6%
COc1ccc(N2CCN(c3nc(NCCc4ccc(OC)c(OC)c4)nc(OC)n3)CC2)cc1	6.14	1.14%
Cc1ccc(NC(=O)c2cccc(S(=O)(=O)NCc3ccccc3)c2)nc1	-3.03	6.44%
O=C(NCCNc1ccc([N+](=O)[O-])cc1C(F)(F)F)c1cccc(F)c1	15.4	12.6%
CCc1nc2ccccc2c(C(=O)OCC(=O)Nc2cccc(S(=O)(=O)N3CCOCC3)c2)c1C	1.17	8.71%
